Sampled rows, rich in hits. Any-hit rate of the full collection: about 19%.
DT40 TDP1 CPT – qHTS for Inhibitors of human tyrosyl-DNA phosphodiesterase 1 (TDP1): qHTS in cells in presence of CPT; Potency, µM (series often up to 46.2 µM), for the others: at the highest dose activity change, negative = growth inhibition, usual class: inhibitors; AID 686979, 2013; hit rate 12% among 420,000; chicken DT40 Tdp1-/-;hTDP1 cells + 20 nM CPT, ATP luminescence, 48 h; also: potency is read from the fitted curve at half-maximal effect; nearly all actives have a fitted effect of over 55% in size
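Chicken DT40 Tdp1-/- cells stably complemented with human TDP1 were seeded at 400 cells/well in medium containing 20 nM camptothecin, exposed to pin-transferred compounds, and grown at 37 °C for at least 48 hr. Viability was read as ATP luminescence.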
IL1B secr inh – qHTS for Inhibitors of Inflammasome Signaling: IL-1-beta AlphaLISA Primary Screen | THP-1 LPS/ATP IL-1B secretion, AlphaLISA, 16 h; hits give low values | activity change, % at 57.5 µM | hit rate 4.7% among 360,000; in the data active = activity change below about -50%; inconclusive = mostly about -30% to -49%
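Secreted IL-1B measured by AlphaLISA bead assay after 16 h compound exposure of THP-1 cells; compounds (final up to 57.5 uM) added 1 h before LPS (250 ng/mL) and ATP (1.25 mM) stimulation; lower signal means less secretion.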
HT1080 IDH1KD tx – qHTS for induction of synthetic lethality in tumor cells producing 2HG: qHTS for the HT-1080-IDH1KD cell line; Potency, µM (series often up to 46.1 µM), for inactives: top-dose activity, negative = toxicity, actives largely listed as cytotoxic; HT-1080 IDH1 knockdown viability, ATP luminescence, 48 h; hit rate 2% among 360,000;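 also: potency is read from the fitted curve at half-maximal effect; 0% = DMSO wells and -100% = cell-free medium wells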
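Using the IDH1-knockdown HT-1080 line run in the same batch and compound series as the NT line, viability after 48 h at 37 °C was determined by CellTiter-Glo luminescence and expressed as % activity.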
TDP1 cell noCPT – qHTS for Inhibitors of human tyrosyl-DNA phosphodiesterase 1 (TDP1): qHTS in cells in absence of CPT; DT40 Tdp1-/- hTDP1 cells, no CPT, ATP luminescence, 48 h; Potency, µM (top dose mostly 46.2 µM), for the others: at the highest dose activity change, negative = growth inhibition, most hits filed as inhibitors; hit rate 15% among 420,000; AID 686978, 2013; also: potency is read from the fitted curve at half-maximal effect; nearly all actives have a fitted effect of over 55% in size
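Readout: luminescence from CellTiter-Glo after 30 min in the dark at RT. Cells: DT40 Tdp1-/- with stable hTDP1, 400/well. Exposure: compounds alone, ≥48 hr, 37 °C.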
HT1080NT lethal – qHTS for induction of synthetic lethality in tumor cells producing 2HG: qHTS for the HT-1080-NT fibrosarcoma cell line; HT-1080-NT fibrosarcoma viability, CellTiter-Glo ATP luminescence, 48 h; Potency, µM (series often up to 46.1 µM), inactives show top-dose activity, negative = less viability, actives largely listed as cytotoxic; hit rate 1.6% among 360,000; AID 686970, 2013;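 also: NT is the 2HG producing partner of a matched IDH1 knockdown line; potency is read from the fitted curve at half-maximal effect; 0% = DMSO-treated cells and -100% = media-only wells without cells; nearly all actives have a fitted effect of over 55% in size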
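Compounds were tested in concentration-response format on HT-1080-NT cells for 48 hours at 37 degrees C. Cell viability came from CellTiter-Glo luminescence; curves were classified by r2, response magnitude and activity.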
Starred values were filed as active, the others as inactive; ? = inconclusive; . = not tested or not shown; [ ] = dose if it differs, or a comment. Unless noted, calls follow the shape of the dose curve; as a rule, active = well fitted curve in the direction sought with a large enough effect; inconclusive = small, poorly fitted or top-dose-only effect, or another doubt; inactive = no such curve, though single readings can be large; an effect the other way counts as inactive or inconclusive. Unless noted, % is scaled to controls: 0 for no effect and ±100 for the full control effect.

SMILES | DT40 TDP1 CPT | IL1B secr inh | HT1080 IDH1KD tx | TDP1 cell noCPT | HT1080NT lethal
CCOC(=O)c1cc(-c2ccc(F)cc2)n(CCC(=O)NCCc2ccc(C)cc2)c1C | ? | . | . | 21µM* | .
O=C(NCC1CCCO1)c1ccc(COc2ccccc2)cc1 (stereo not drawn) | -25% | 13 | -1% | 9% | -6%
Cc1cc(OC(C)C(=O)NCCCN2CCOCC2)c2c(C)c(C)c(=O)oc2c1 (stereo not drawn) | 0% | -1 | 1% | 12% | 4%
CC(=O)c1ccc(F)c(-c2cc(C)cc3c2OC(CNC(=O)Cn2nc(C)nc2C)C3)c1 (stereo not drawn) | -8%[9.04 µM] | . | . | -15% | .
NC(=O)C1C2C=CC(C2)C1c1ccccc1 (stereo not drawn) | -29% | 3 | 5% | -11% | 5%
CCCCCCSc1ccc(-c2nc3ccccn3c2NCCCC)cc1 | 23µM* | ? | 4% | 15µM* | 2%
CC(C)OCCCNC(=O)CCSc1ccc(Cl)cc1 | -20% | 17 | 8% | 2% | -4%
COc1ccc(OC)c(NC(=O)Nc2nnc(N3CCC(C)CC3)s2)c1 | ? | -6 | 13% | ? | 21%
CCOCCCNC1=C(Cl)C(=O)c2ccccc2C1=O | 5.8µM* | 33 | -6% | 6.5µM* | 12%
O=C(NC1CCN(C(=O)Nc2ccccc2Cl)CC1)c1ccccc1 | ? | 4 | 2% | ? | -2%
COc1ccccc1C1c2[nH]c3ccccc3c2CCN1Cc1cnc(C)s1 (stereo not drawn) | ? | 6 | 0% | 18µM* | 0%
CCOC(=O)C1CCCN(S(=O)(=O)CCNC(=O)c2ccc(F)cc2)C1 (stereo not drawn) | 23% | -12 | 22% | -28% | 29%
CCN1CCN(Cc2ccc(NC(=O)c3ccc(C)c(NC(=O)c4cccc(-c5cn[nH]c(=O)c5)c4)c3)cc2C(F)(F)F)CC1 | ? | -96* | -7% | 16µM* | ?
CCOc1cccc(-c2nn3c(-c4cc(C)[nH]n4)nnc3s2)c1 | ? | -77* | -8% | ? | 7%
Fc1ccc(N2CCN(Cc3ccc4c(c3)CN(Cc3cccn3-c3ncccn3)CCO4)CC2)cc1 | 3%[9.04 µM] | . | . | ? | .
COc1cccc(C(=O)c2c[nH]c(C(=O)NCc3cccs3)c2)c1 | -2% | -62* | 7% | -22% | -4%
COc1cc(OC)cc(-c2noc([C@@H]3O[C@H](CO)[C@H](O)[C@H](O)[C@H]3O)n2)c1 | 3% | 4 | 20% | -7% | ?
COc1ccc(-c2csc3ncnc(Nc4cc(OC)cc(OC)c4)c23)cc1 | ? | . | . | 16µM* | .
CN1CCCN(S(=O)(=O)c2cccc(C#N)c2)CC1 | 9% | 4 | 10% | -2% | 11%
CC1(C(=O)Nc2cccc3ccccc23)CCN1C(=O)C1(c2ccccc2)CCCC1 (stereo not drawn) | ? | 18 | -19% | 18µM* | -4%
COc1ccccc1OCCSc1nc(-c2ccc(C(C)(C)C)cc2)nc2cc(=O)[nH]n12 | 13µM* | . | . | ? | .
CC(C)c1nc(SCC(=O)Nc2nc3c(s2)CCCC3)c2ccccc2n1 | 18µM* | -63* | 11µM* | 11µM* | ?
